Like-named read-outs stand apart in the source and are kept apart here.
Key:
ROCK2 = settings: n = 1
RIOK1 = settings: concentration: 1 μM, replicates: in singlicate; n = 1
RIOK2 = settings: concentration: 1 μM, replicates: in singlicate; n = 1
RIOK3 = settings: concentration: 1 μM, replicates: in singlicate; n = 1
RIPK1 = settings: concentration: 1 μM, replicates: in singlicate; n = 1
RIPK2 = settings: concentration: 1 μM, replicates: in singlicate; n = 1
RIPK4 = settings: concentration: 1 μM, replicates: in singlicate; n = 1
RIPK5 = settings: concentration: 1 μM, replicates: in singlicate; n = 1
ROCK1 = settings: concentration: 1 μM, replicates: in singlicate; n = 1
ROS1 = settings: concentration: 1 μM, replicates: in singlicate; n = 1
[1] = concentration: 1 μM, replicates: in singlicate
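Also: KINOMEscan kinase panel screen.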

Row | Structure (SMILES) | %Inh (ROCK2; 1 µM) | %Inh (RIOK1) | %Inh (RIOK2) | %Inh (RIOK3) | %Inh (RIPK1) | %Inh (RIPK2) | %Inh (RIPK4) | %Inh (RIPK5) | %Inh (ROCK1) | %Inh (ROCK2; [1]) | %Inh (ROS1)
1 | CCn1c(-c2nonc2N)nc2c(C#CC(C)(C)O)ncc(OCCCCN)c21.O=C(O)C(F)(F)F.O=C(O)C(F)(F)F [GSK507274] | 95.3% | – | – | – | – | – | – | – | – | – | –
2 | NCCCC(NC(=O)c1cc(Br)c(-c2ccnc3[nH]ccc23)s1)c1ccccc1.O=C(O)C(F)(F)F.O=C(O)C(F)(F)F (centres unmarked) [GSK1287544] | – | 91.8% | 66% | 76% | 53% | 0% | 6% | 1% | 99.4% | 92.8% | 10%
3 | O=C(Nc1ccccc1F)NC1CCN(c2ccnc(Nc3ccc(F)cc3)n2)CC1 [GSK1379800] | – | 58% | 0% | 43% | 26% | 0% | 16% | 0% | 10% | 31% | 0%
4 | CC(=O)Nc1nc2cnc(Nc3cc(NC(=O)c4cccc(C5(C#N)CC5)c4Cl)ccc3C)nc2s1 | – | 15% | 5% | 3% | 2% | 0% | 0% | 15% | 5% | 0% | 0%
5 | COc1cc(Nc2nccc(-c3c(-c4cccc(NC(=O)c5c(F)cccc5F)c4)nn4ccccc34)n2)cc(OC)c1OC [GSK323521] | – | 34% | 14% | 0% | 93.9% | 79% | 0% | 67% | 0% | 6% | 0%
6 | COc1cccc(C(=O)Nc2cccc(Oc3ccc4nc(NC(=O)C5CC5)cn4n3)c2)c1 | – | 55% | 0% | 39% | 20% | 50% | 0% | 0% | 0% | 0% | 0%
7 | COc1cc(Nc2nccc(N3CCC(NC(=O)c4cc5ccccc5s4)C3)n2)cc(OC)c1OC (centres unmarked) [GSK1379760] | – | 76% | 14% | 53% | 24% | 7% | 0% | 0% | 0% | 14% | 45%
8 | CN1CCN(Cc2cccc(-c3ccc4c(Nc5ccc(Oc6ccccc6)cc5)ccnc4c3)c2)CC1 [GW578342] | – | 21% | 0% | 32% | 0% | 98.6% | 0% | 0% | 25% | 20% | 0%
9 | CCn1c(-c2nonc2N)nc2c(C#CC(C)(C)O)nc(OC[C@H](N)c3ccccc3)cc21 [GSK943949] | – | 11% | 0% | 4% | 4% | 0% | 7% | 29% | 59% | 91.9% | 2%
10 | Nc1n[nH]c2cnc(-c3ccccc3)cc12 [SB-642124] | – | 31% | 20% | 100% | 30% | 29% | 25% | 0% | 40% | 18% | 0%
11 | COc1cc(Nc2nccc(-c3c(-c4cccc(NC(=O)c5c(F)cccc5F)c4)nn4ncccc34)n2)cc(OC)c1OC [GSK327238] | – | 20% | 5% | 24% | 16% | 99.4% | 4% | 0% | 12% | 14% | 75%
12 | CN(c1ccc(NC(=O)Nc2cc(C(F)(F)F)ccc2F)cc1)c1ccnc(Nc2ccc(S(N)(=O)=O)cc2)n1 [GW809893] | – | 24% | 2% | 40% | 99.1% | 73% | 26% | 47% | 0% | 24% | 95.9%
13 | CC(C)c1nc(-c2cccc(NS(=O)(=O)c3c(F)cccc3F)c2F)c(-c2ccnc(Nc3ccc(N4CCOCC4)nc3)n2)s1 [GSK2008607] | – | 22% | 0% | 17% | 0% | 96.3% | 15% | 92.6% | 0% | 0% | 35%
14 | FC(F)(F)c1ccc(/C=C/c2cncnc2Nc2ccc3[nH]c(Cc4ccccc4)nc3c2)cc1 [GW709199] | – | 33% | 0% | 2% | 11% | 11% | 0% | 0% | 0% | 0% | 0%
15 | COc1cccc(-c2ccc3c(NC(=O)C4CC4)n[nH]c3n2)c1 [SB-710903] | – | 38% | 0% | 0% | 99.5% | 15% | 27% | 1% | 38% | 49% | 0%
16 | Cc1ccc(F)c(C(=O)Nc2cccc(-c3nn4ccccc4c3-c3ccnc(Nc4cccc(F)c4)n3)c2)c1F [GSK361061] | – | 23% | 26% | 5% | 2% | 61% | 4% | 0% | 0% | 3% | 21%
17 | COc1ccc(-c2coc3ccc(-c4nnc(SCc5ccc(OC)c(C(F)(F)F)c5)o4)cc23)cc1 | – | 0% | 20% | 9% | 9% | 17% | 12% | 20% | 0% | 23% | 0%
18 | COc1cc2c(cc1OCCN1CCNCC1)ncc1c3ccc(C#N)cc3[nH]c21 | – | 82% | 12% | 93.9% | 0% | 16% | 41% | 28% | 99.2% | 99.7% | 0%
19 | CCc1ccc(-c2ccc3c(c2)-c2c(cnn2C)S(=O)(=O)N3C)cc1 | – | 0% | 12% | 0% | 0% | 0% | 9% | 26% | 0% | 0% | 3%

Row | Structure (SMILES) | %Inh (ROCK2; 1 µM) | %Inh (RIOK1) | %Inh (RIOK2) | %Inh (RIOK3) | %Inh (RIPK1) | %Inh (RIPK2) | %Inh (RIPK4) | %Inh (RIPK5) | %Inh (ROCK1) | %Inh (ROCK2; [1]) | %Inh (ROS1)
20 | O=C(NC1CCN(c2ccnc(Nc3ccc(F)cc3)n2)C1)c1cc2ccccc2s1 (centres unmarked) [GSK1379716] | – | 27% | 0% | 33% | 0% | 9% | 3% | 13% | 39% | 29% | 36%
21 | O=C(Nc1cccc(-c2nn3ccccc3c2-c2ccnc(Nc3cccc(C(F)(F)F)c3)n2)c1)c1c(F)cccc1F [GSK292658] | – | 17% | 6% | 0% | 7% | 63% | 0% | 0% | 0% | 1% | 0%
22 | c1ccc(Oc2ccc(Nc3ccnc4cc(-c5ccc(CNCCN6CCOCC6)o5)ccc34)cc2)nc1 [GW567145] | – | 0% | 0% | 0% | 0% | 93.5% | 0% | 1% | 4% | 40% | 0%
23 | CNC(=O)c1ccccc1Nc1nc(Nc2ccc(N3CCOCC3)cc2)ncc1Cl.Cl [GSK1576028] | – | 100% | 90.7% | 100% | 36% | 35% | 79% | 80% | 53% | 37% | 90.9%
24 | Nc1ncc(-c2ccc3nccc(-c4ccncc4)c3c2)cc1S(=O)(=O)N1CCOCC1 [GSK1627798] | – | 30% | 39% | 17% | 0% | 1% | 4% | 0% | 0% | 0% | 15%
25 | COc1cc(Nc2nccc(N3CCC(NC(=O)Nc4cccc(C(C)=O)c4)C3)n2)cc(OC)c1OC (centres unmarked) [GSK1379753] | – | 73% | 0% | 65% | 9% | 22% | 48% | 0% | 25% | 7% | 30%
26 | O=C(Nc1n[nH]c2nc(-c3ccc(O)cc3)ccc12)C1CC1 [SB-710363] | – | 47% | 0% | 46% | 2% | 0% | 39% | 0% | 0% | 0% | 0%
27 | COc1ccc(CNC(=O)NC2CCN(c3ccnc(Nc4ccc(F)cc4)n3)CC2)cc1 [GSK1379788] | – | 28% | 0% | 0% | 0% | 0% | 12% | 0% | 12% | 31% | 26%
28 | Clc1ccc(-c2nn3ncccc3c2-c2ccnc(Nc3ccc4c(c3)OCCO4)n2)cc1 [GW829116] | – | 0% | 0% | 0% | 0% | 83% | 0% | 0% | 37% | 0% | 0%
29 | Cl.c1ccc(-c2ccc3c(Nc4ccc5[nH]ncc5c4)ccnc3c2)nc1 [GW440137] | – | 32% | 11% | 32% | 6% | 75% | 23% | 4% | 10% | 35% | 0%
30 | O=C(Nc1cccc(Oc2ccc3nc(NC(=O)C4CC4)cn3n2)c1)c1ccccc1C(F)(F)F | – | 64% | 0% | 76% | 15% | 11% | 0% | 0% | 0% | 0% | 0%
31 | Nc1ncnc2c1nc(-c1ccccc1)n2-c1ccccc1 [SKF-97293] | – | 0% | 1% | 6% | 3% | 7% | 27% | 36% | 56% | 43% | 15%
32 | Cc1cccc(NC(=O)Nc2ccc(Oc3ncnc4ccn(C)c34)cc2)c1 | – | 0% | 0% | 24% | 0% | 11% | 0% | 5% | 0% | 0% | 0%
33 | Cl.Cl.NCC(NC(=O)c1cc(-c2ccccc2)c(-c2ccnc3[nH]ccc23)s1)c1ccccc1 (centres unmarked) [GSK1321561] | – | 69% | 45% | 88% | 24% | 24% | 0% | 0% | 99.8% | 98.9% | 19%
34 | COC(=O)Nc1nc2cc(Oc3ccc(NC(=O)Nc4cc(C(F)(F)F)ccc4F)cn3)ccc2[nH]1.Cl.Cl [GW681170] | – | 0% | 0% | 14% | 41% | 58% | 0% | 0% | 51% | 46% | 27%
35 | COc1ccc(Nc2nccc(N3CCC(NC(=O)Nc4cccc(OC)c4)C3)n2)cc1 (centres unmarked) [GSK1379742] | – | 34% | 4% | 25% | 0% | 0% | 0% | 0% | 0% | 2% | 13%
36 | O=c1[nH]cc(-c2ccc(N3CCOCC3)cc2)c2sc(-c3cn[nH]c3)cc12 [GSK2276055] | – | 37% | 76% | 25% | 18% | 0% | 12% | 10% | 0% | 0% | 0%
37 | CC(C)(C)c1ccc2nccc(Nc3cccc(O)c3)c2c1 [GW856795] | – | 21% | 0% | 24% | 0% | 34% | 43% | 0% | 55% | 30% | 0%
38 | O=C(Nc1cccc(-c2nn3ncccc3c2-c2ccnc(Nc3ccccc3)n2)c1)c1c(F)cccc1F [GSK198271] | – | 4% | 17% | 16% | 0% | 94.8% | 10% | 6% | 34% | 0% | 28%

Reference: article PMC5540273 (PLoS ONE, 2017)
